What all share (experiment): NCI-60 one-dose screen, 48 h (100 = growth as untreated, 0 = no growth, -100 = all killed)
Experiment [1] relates to SR leukemia. Particulars: 10 µM unless noted.
Experiment [2] concerns RPMI-8226 leukemia. To be noted: 10 µM unless noted.
Experiment [3] relates to OVCAR-8 ovarian. To be noted: 10 µM unless noted.
For experiment [4], the system named is OVCAR-5 ovarian. To be noted: 10 µM unless noted.
Experiment [5] relates to OVCAR-4 ovarian. Particulars: 10 µM.
Experiment [6] deals with SK-OV-3 ovarian. Particulars: 10 µM unless noted.
The test system of experiment [7] is IGROV1 ovarian. To be noted: 10 µM unless noted.
Experiment [8] concerns OVCAR-3 ovarian. Particulars: 10 µM unless noted.
Experiment [9] concerns HS 578T breast. To be noted: 10 µM unless noted.
The subject of experiment [10] is NCI/ADR-RES ovarian. Particulars: 10 µM unless noted.
Experiment [11] has as its system T-47D breast. Particulars: 10 µM unless noted.
The test system of experiment [12] is MDA-MB-435 melanoma. Particulars: 10 µM unless noted.
In experiment [13] the test system is SW-620 colon. Particulars: 10 µM unless noted.
Experiment [14] concerns MCF7 breast. Particulars: 10 µM unless noted.
Experiment [15] has as its system HCT-116 colon. To be noted: 10 µM unless noted.
Experiment [16] deals with HCC-2998 colon. Particulars: 10 µM unless noted.
For experiment [17], the system named is KM12 colon. To be noted: 10 µM unless noted.
The subject of experiment [18] is BT-549 breast. Particulars: 10 µM unless noted.

About 83,000 compounds went through this panel and 20% of them were active in at least one assay; those are over-represented in the sample as a whole.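 Note: values are percent growth. 100 is the growth of untreated cells, values between 100 and 0 indicate rising inhibition; between -100 and 0 indicates cell death.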 Unmarked numbers belong to inactive results. Active and inactive are the calls of the source. The calls were made as follows: active = growth percent below 10; inactive = the rest.

As to `Cn1ncc2c(Nc3ccc(O)cc3)nc(Cl)nc21`, the growth in [1] is 75.3%; in experiment [2], 79.4%; in experiment [3], 104%; in [4], 105%; in [5], 105%; in experiment [6] it was 105%. Also, the growth in experiment [7] is 92.9%; in [8], 117%; in experiment [9] it was 102%; in [10] it was 97.3%; in experiment [11] it was 106%; in [12], 102%. Further, the growth in experiment [13] was 118%; in experiment [14], 94%; in experiment [15], 108%; in experiment [16], 105%; in experiment [17] it was 106%.
For the compound `NNC(=O)c1ccc(C(=O)NN)cc1`, the growth in experiment [1] is 126%; in experiment [2], 104%; in [3], 84.9%; in experiment [4], 113%; in [5], 127%; in [6] it was 119%. Further, the growth was 116% in [7]; 112% in [8]; 97.9% in experiment [9]; 104% in experiment [10]; 133% in experiment [11]; 106% in experiment [12]. Also, the growth in [13] was 99.2%; in experiment [14], 106%; in [15] it was 108%; in experiment [16], 100%; in experiment [17] it was 107%.
In the case of `CCCCC(CC)COC(=O)C[N+](C)(C)CCOC(c1ccccc1)c1ccccc1` (centres undefined), the growth in experiment [1] was -30.2% (active); in [2], -61% (active); in [3] it was 48.8%; in experiment [4], 75.6%; in experiment [5], 22.9%; in experiment [6], 59%. The growth was -0.732% (active) in [7]; 19.2% in [8]; 69.7% in experiment [9]; 99.1% in experiment [10]; 17.6% in experiment [18]; 0.527% (active) in [12]. Further, the growth was 52.2% in experiment [13], 33.6% in [14], 31.7% in experiment [15] and 3.56% (active) in experiment [16].
`Cn1cc(-c2noc(-c3cn(C)c4ncc(Br)cc34)n2)c2cc(Cl)ccc21`: the growth was 44.3% in [1]; 87.6% in experiment [2]; 99.7% in [3]; 70.5% in [4]; -25.7% (active) in [5]; 62.8% in [6]. In addition, the growth in experiment [7] was 54.2%; in [8], 44.2%; in experiment [9], 65.8%; in experiment [10], 58.5%; in [11], 31.6%; in experiment [12] it was 68.3%. Moreover, the growth in [13] was 39.9%; in experiment [14] it was 65.9%; in [15], 35.2%; in [16], 93.9%; in experiment [17], 75.7%.
Turning to `CCN(CC)c1cc(N)c(Cc2c(N)cc(N(CC)CC)cc2Cl)c(Cl)c1`, the growth was 34.8% in experiment [1]; 3.27% (active) in experiment [2]; 37.3% in experiment [3]; 92.3% in experiment [4]; 23.8% in experiment [5]; 49.8% in experiment [6]. In addition, the growth in [7] is 54.7%; in experiment [8] it was 47.2%; in experiment [9], 56%; in [10] it was 81.5%; in experiment [18] it was 24.9%; in experiment [12], 38.7%. Further, the growth in experiment [13] was 80%; in experiment [14], 24.7%; in [15], 38.3%; in [16], 47%.
`COc1ccc(/C=C(/C2=NCCN2)n2ccc3ccccc32)cc1`: the growth was 79.5% in experiment [1]; 93.1% in [2]; 97.1% in experiment [3]; 90% in experiment [4]; 94.8% in experiment [5]; 97.1% in experiment [6]. Further, the growth in [7] is 82.8%; in [8] it was 97.9%; in [9], 84.4%; in experiment [10] it was 93%; in [11] it was 86.2%; in experiment [12], 89.9%. The growth in experiment [13] is 87.1%; in [14] it was 83.4%; in experiment [16], 98.5%; in [17], 95.8%.
For `CC1Cc2ccc(OCCN(C)C)cc2C1=O` (centres undefined), the growth is 101% in experiment [1]; 88.4% in experiment [2]; 101% in experiment [3]; 105% in experiment [4]; 110% in experiment [5]; 97.8% in experiment [6]. Besides, the growth in experiment [7] was 106%; in experiment [8], 110%; in experiment [9] it was 97.3%; in [10] it was 107%; in [18] it was 99.3%; in [12], 102%. Further, the growth in experiment [13] was 101%; in [14] it was 100%; in experiment [15] it was 95.4%; in [16], 109%.
For `CN(C)C(=S)Sc1ccc([N+](=O)[O-])cc1[N+](=O)[O-]`, the growth in [1] is 7.64% (active); in experiment [2] it was 27.7%; in experiment [3], 18.7%; in experiment [4], 72.9%; in experiment [5], 20.8%; in experiment [6], 93.1%. The growth was 1.54% (active) in experiment [7]; 1.07% (active) in experiment [8]; 97.5% in [9]; 40.8% in experiment [10]; -34.7% (active) in experiment [11]; 44.4% in [12]. Also, the growth in [13] is -63.1% (active); in [14] it was 0.536% (active); in experiment [15] it was -54.4% (active); in [16], 88.9%; in experiment [17], 49.1%.
`COc1ccc2nc3cc(Cl)ccc3c(Nc3ccc(O)cc3)c2c1`: the growth was -22.2% (active) in [1]; 68.6% in experiment [2]; 68.5% in experiment [3]; 104% in experiment [4]; 90.4% in experiment [5]; 93.3% in [6]. Also, the growth in [7] is 71.3%; in experiment [8], 83%; in experiment [9], 76.2%; in experiment [10], 71.2%; in experiment [11], 80%; in experiment [12], 96%. Further, the growth in experiment [13] is 49.1%; in experiment [14], 24.6%; in [15], 53.1%; in experiment [16], 62.1%; in experiment [17], 63.5%.

Values taken from PubChem BioAssay (NCI).
